PubChem BioAssay (NCATS)
Several values for one entry are separate records, joined by “and”; a condition that tells them apart may be missing. Equal values may be shown once. Records with an inconclusive call do not appear. Activity calls are given as the source filed them. Calls follow the shape of the dose curve; as a rule, active = well fitted curve in the direction sought with a large enough effect; inconclusive = small, poorly fitted or top-dose-only effect, or another doubt; inactive = no such curve, though single readings can be large; an effect the other way counts as inactive or inconclusive.

Legend:
[1] = target: Cellular tumor antigen p53 (Homo sapiens) (UniProt P04637); assay: Primary qHTS for small molecule compounds that upregulate eGFP-tagged delta133p53alpha (in N-terminal) cells. (AID 2060322); conditions: NCI-H358 eGFP-delta133p53alpha fluorescence, 24 h; activation: hits give high values; also: nearly all actives have a fitted effect of over 75% in size; also: potency is read from the fitted curve at half-maximal effect;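 as to activation: series mostly up to about 56 µM; 0% = DMSO vehicle and 100% = reference activator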
Summary of the method: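 NCI-H358 cells pre-induced 24 h with 10 ng/ml doxycycline to express N-terminal eGFP-delta133p53alpha, then dosed 24 h at 37C without doxycycline; fixed, Hoechst-stained, GFP intensity by laser scanning cytometry, normalized to DMSO (0%) and 57.5 uM 5-azacytidine (100%).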

[2] = target: Aldehyde dehydrogenase, mitochondrial (Homo sapiens) (UniProt P05091); assay: qHTS for Inhibitors of the Aldehyde Dehydrogenase Family (ALDH2) Primary screen (AID 2061308);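 also: plate controls were vehicle for no effect and reference inhibitor for full effect; nearly all actives have a fitted effect of over 55% in size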
[3] = target: Retinaldehyde dehydrogenase 3 (Homo sapiens) (UniProt P47895); assay: qHTS for Inhibitors of the Aldehyde Dehydrogenase Family (ALDH1A3) Primary screen (AID 2061315);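 also: plate controls were DMSO vehicle for no effect and reference inhibitor for full effect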
[4] = BET inhibitor-based combinations targeting novel dependencies in MECOM-rearranged (r) AML: SET-2 cell line (AID 2202231); conditions: SET-2 AML cells viability, CellTiter-Glo luminescence, 48 h; viability: hits give low values, concentration not given here; also: nearly all actives have a fitted effect of over 35% in size; also: potency is read from the fitted curve at half-maximal effect;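 as to viability: plate controls were DMSO treated cells for no effect and wells without cells for full effect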
Summary of the method: (§1)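 Luminescent ATP readout (CellTiter-Glo) after 48 hr drug exposure gives viability. Curves span 11 concentrations and are normalized to DMSO and empty wells. Activity is reported as area under the curve and its Z-transform within each cell line.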

[5] = BET inhibitor-based combinations targeting novel dependencies in MECOM-rearranged (r) AML: MV-4-11 cell line (AID 2202233); also: nearly all actives have a fitted effect of over 45% in size; also: potency is read from the fitted curve at half-maximal effect
Summary of the method: (§2)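 Luminescent ATP readout (CellTiter-Glo, 15 min at room temperature) after 48 hr drug exposure gave viability. Dose-response curves, normalized to DMSO and empty-well controls, were summarized as area under the curve and its mean-centred Z-score.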

[6] = BET inhibitor-based combinations targeting novel dependencies in MECOM-rearranged (r) AML: HNT-34 cell line (AID 2202234); also: nearly all actives have a fitted effect of over 35% in size; also: potency is read from the fitted curve at half-maximal effect
Summary of the method: as §2

[7] = BET inhibitor-based combinations targeting novel dependencies in MECOM-rearranged (r) AML: UCSD-AML1 cell line (AID 2202235); also: nearly all actives have a fitted effect of over 40% in size; also: potency is read from the fitted curve at half-maximal effect
Summary of the method: as §2

[8] = BET inhibitor-based combinations targeting novel dependencies in MECOM-rearranged (r) AML: AML-191 cell line (AID 2202236; also: nearly all actives have a fitted effect of over 35% in size; also: potency is read from the fitted curve at half-maximal effect)
Summary of the method: as §1

[9] = BET inhibitor-based combinations targeting novel dependencies in MECOM-rearranged (r) AML: AML-194 cell line (AID 2202237; also: nearly all actives have a fitted effect of over 40% in size; also: potency is read from the fitted curve at half-maximal effect)
Summary of the method: as §1

[10] = BET inhibitor-based combinations targeting novel dependencies in MECOM-rearranged (r) AML: OCI-AML3 cell line (AID 2202232); conditions: Potency: OCI-AML3 viability; also: nearly all actives have a fitted effect of over 35% in size; also: potency is read from the fitted curve at half-maximal effect
Summary of the method: as §1

Cellular tumor antigen p53 (Homo sapiens), sequence (P04637 whole entry, looked up): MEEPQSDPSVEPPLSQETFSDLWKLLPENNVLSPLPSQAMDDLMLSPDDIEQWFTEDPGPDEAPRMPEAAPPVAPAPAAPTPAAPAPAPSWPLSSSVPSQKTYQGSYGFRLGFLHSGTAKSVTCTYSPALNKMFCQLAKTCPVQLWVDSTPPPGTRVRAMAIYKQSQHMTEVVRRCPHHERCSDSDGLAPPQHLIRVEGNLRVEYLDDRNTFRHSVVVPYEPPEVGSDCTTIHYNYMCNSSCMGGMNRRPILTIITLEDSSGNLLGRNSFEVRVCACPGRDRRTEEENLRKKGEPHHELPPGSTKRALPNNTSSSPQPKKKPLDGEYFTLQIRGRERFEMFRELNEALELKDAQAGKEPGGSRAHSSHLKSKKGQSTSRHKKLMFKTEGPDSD

CC1c2ccccc2CN1NC(=O)c1ccc(Cl)c(S(N)(=O)=O)c1 (stereo unspecified)
inactive: activation [1] 6.69% | Potency [2] | Potency [3] | viability [4] 109% | Potency [5] | Potency [6] | Potency [7] | Potency [8]

CCOC(=O)[C@H]1O[C@@H]1C(=O)N[C@@H](CC(C)C)C(=O)NCCC(C)C
active: Potency [5] 14.8 µM
inactive: activation [1] 4.33% | Potency [2] | Potency [3] | viability [4] 108% | Potency [6] | Potency [7] | Potency [8] | Potency [9]

COc1ccc(C2(C#N)CCC(C(=O)O)CC2)cc1OC1CCCC1 (stereo unspecified)
inactive: activation [1] -6.96% and -15.7% | Potency [2] | Potency [3] | viability [4] 119% | Potency [10] | Potency [6] | Potency [8] | Potency [9]

CCn1c(-c2nonc2N)nc2cncc(CNC3CCNCC3)c21
active: Potency [10] 1.66 µM | Potency [7] 5.9 µM | Potency [8] 1.86 µM | Potency [9] 4.68 µM
inactive: activation [1] -16.3% and 6.25% | Potency [2] | Potency [3] | viability [4] 103%

Cc1cccc(CC(=O)N2CCc3c2ccc(-c2cn(C)c4ncnc(N)c24)c3F)n1
inactive: activation [1] 0.893% | Potency [2] | Potency [3]
active: Potency [4] 5.9 µM | Potency [5] 5.9 µM | Potency [6] 4.17 µM

CC#CC(=O)N1CCC[C@H]1c1nc(-c2ccc(C(=O)Nc3ccccn3)cc2)c2c(N)nccn12
inactive: activation [1] 15.7% | Potency [2] | Potency [3] | viability [4] 96.5% | Potency [10] | Potency [6] | Potency [7] | Potency [9]

N#CN1CCC[C@@H](n2nc(-c3ccc(Oc4ccc(F)cc4F)cc3)c(C(N)=O)c2N)C1
active: Potency [10] 10.5 µM
inactive: activation [1] -16.1% | Potency [2] | Potency [3] | viability [4] 107% | Potency [9]

CN1C(=O)C(Cc2c[nH]c3ccccc23)NC1=S (stereo unspecified)
inactive: activation [1] 23.7% | Potency [2] | Potency [3] | viability [4] 99.6% | Potency [10] | Potency [6] | Potency [8]

CC(C)S(=O)(=O)c1ccc2nccc(Nc3ccc4scnc4c3)c2c1
inactive: activation [1] -14.3% | Potency [2] | Potency [3] | viability [4] 95.8% | Potency [10] | Potency [8] | Potency [9]
active: Potency [6] 10.5 µM

COc1ccc(CCN2CCN(CCCc3ccccc3)CC2)cc1OC
inactive: activation [1] 20.6% and -1.43% | Potency [2] | Potency [3] | Potency [10] | Potency [7] | Potency [8] | Potency [9]
active: Potency [4] 18.6 µM

NC(=O)c1cccc(-c2cc(Nc3ccc(OC(F)(F)F)cc3)ncn2)c1
inactive: activation [1] -25.2% and 10.7% | Potency [2] | Potency [3]
active: Potency [4] 20.9 µM | Potency [5] 16.6 µM | Potency [6] 1.86 µM

CCc1ccc(C(=O)Nc2cc(CN3CCN(C)CC3)cc(C(F)(F)F)c2)cc1C#Cc1cnc2ccnn2c1
active: Potency [1] 19 µM | Potency [4] 14.8 µM | Potency [10] 10.5 µM | Potency [6] 1.86 µM | Potency [7] 9.34 µM | Potency [9] 5.9 µM
inactive: Potency [2] | Potency [3]

CCC(=O)N[C@H]1CC[C@H](C(=O)N(C)c2ccc(-c3nc4ccccc4o3)cc2)C1
active: Potency [10] 18.6 µM | Potency [8] 20.9 µM
inactive: activation [1] 18% | Potency [2] | Potency [3] | viability [4] 98.9% | Potency [7]

Cc1sc2c(c1C)C(c1ccc(Cl)cc1)=N[C@@H](CC(=O)Nc1ccc(OCCOCCOCCOCCNc3cccc4c3C(=O)N(C3CCC(=O)NC3=O)C4=O)cc1)c1nnc(C)n1-2 (stereo partly specified)
inactive: activation [1] 59% | Potency [2] | Potency [3]
active: Potency [4] 1.05 µM | Potency [5] 0.0417 µM | Potency [6] 0.0148 µM | Potency [7] 0.0209 µM | Potency [8] 0.0833 µM

Cc1ccccc1C(=O)Nc1ccc(C(=O)N2CCCC(O)c3cc(Cl)ccc32)c(C)c1 (stereo unspecified)
inactive: activation [1] 0.83% | Potency [2] | Potency [3] | viability [4] 88.6% | Potency [10] | Potency [6] | Potency [8] | Potency [9]

Cc1c(NC(=O)c2ccc(C(C)(C)C)cc2)cccc1-c1cn(C)c(=O)c(Nc2ccc(C(=O)N3CCOCC3)cc2)n1
active: Potency [4] 16.6 µM
inactive: activation [1] 63.1% and -9.82% | Potency [2] | Potency [3] | Potency [10] | Potency [7]

Cc1cnc(-c2cnc(NCCNc3ccc(C#N)cn3)nc2-c2ccc(Cl)cc2Cl)[nH]1
active: Potency [4] 14.8 µM
inactive: activation [1] 9% | Potency [2] | Potency [3] | Potency [10] | Potency [9]

CC1=C(C(=O)Nc2cc3cn[nH]c3cc2F)C(c2ccc(C(F)(F)F)cc2)CC(=O)N1 (stereo unspecified)
inactive: activation [1] -14.3% and -24.1% | Potency [2] | Potency [3] | viability [4] 110% | Potency [9]
active: Potency [10] 2.95 µM
